Screening results (PubChem)
TDP1 cell noCPT = qHTS for Inhibitors of human tyrosyl-DNA phosphodiesterase 1 (TDP1): qHTS in cells in absence of CPT; DT40 Tdp1-/- hTDP1 cells, no CPT, ATP luminescence, 48 h; Potency, µM (highest dose often 46.2 µM), inactives show at the top dose activity change, negative = growth inhibition, usual class: inhibitors; 420,000 tested, 15% active; note: potency is the fitted concentration of half-maximal effect; nearly all actives have a fitted effect of over 55% in size
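Chicken DT40 Tdp1-/- cells complemented with human TDP1, screened without camptothecin (DMSO vehicle only), 400 cells/well. Compounds pin-transferred, cells incubated at 37 °C for at least 48 hr. Growth read as ATP-dependent luminescence (CellTiter-Glo, 30 min at RT).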
HT1080NT lethal = kills 2HG-producing HT-1080-NT fibrosarcoma cells; HT-1080-NT fibrosarcoma viability, CellTiter-Glo ATP luminescence, 48 h; Potency, µM (highest dose often 46.1 µM), for inactives: top-dose activity, negative = less viability, most hits filed as cytotoxic; 360,000 tested, 1.6% active;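 note: NT is the 2HG producing partner of a matched IDH1 knockdown line; potency is the fitted concentration of half-maximal effect; 0% = DMSO-treated cells and -100% = media-only wells without cells; nearly all actives have a fitted effect of over 55% in size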
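Compounds were tested in concentration-response format on HT-1080-NT cells for 48 hours at 37 degrees C. Cell viability came from CellTiter-Glo luminescence; curves were classified by r2, response magnitude and activity.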
TDP1 cell CPT = DT40-hTDP1 cell growth loss with CPT. AID 686979. Potency, µM (doses to about 46.2 µM), for the others: top-dose activity change, negative = growth inhibition, actives largely listed as inhibitors. 420,000 tested, 12% active. chicken DT40 Tdp1-/-;hTDP1 cells + 20 nM CPT, ATP luminescence, 48 h; note: potency is the fitted concentration of half-maximal effect; nearly all actives have a fitted effect of over 55% in size
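Cell growth measured by CellTiter-Glo luminescence after a minimum 48 h, 37 C compound exposure with 20 nM CPT in Tdp1-knockout DT40 cells stably expressing hTDP1, seeded 400/well; qHTS titration format.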
IL-1B inflam inh = inhibitors of inflammasome signaling (IL-1 beta secretion). activity change, % at 57.5 µM. THP-1 LPS/ATP IL-1B secretion, AlphaLISA, 16 h; stronger effect = lower value. 360,000 tested, 4.7% active; in the data active = activity change below about -50%; inconclusive = mostly about -30% to -49%
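THP-1 cells pretreated 1 hr with compounds (up to 57.5 uM final), then stimulated with LPS (250 ng/mL final) plus ATP (1.25 mM final); secreted IL-1B measured by AlphaLISA after 16 hr, decreased signal indicating inhibition.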
HT1080 IDH1KD tx = HT-1080 IDH1 knockdown cell toxicity (counter line) | 360,000 tested, 2% active | HT-1080 IDH1 knockdown viability, ATP luminescence, 48 h | Potency, µM (doses to about 46.1 µM), inactives show at the highest dose activity, negative = toxicity, actives largely listed as cytotoxic | AID 686971;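 note: potency is the fitted concentration of half-maximal effect; 0% = DMSO wells and -100% = cell-free medium wells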
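Using the IDH1-knockdown HT-1080 line run in the same batch and compound series as the NT line, viability after 48 h at 37 °C was determined by CellTiter-Glo luminescence and expressed as % activity.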
The depositor's hits bear a star; ? = inconclusive; nt = not tested or not shown; ! = not confirmed by another sample; [ ] = another dose, or the depositor's remark. An excerpt weighted towards active compounds, which were near 19% of everything screened. Unless noted, calls come from the whole dose curve; as a rule, active = well fitted curve in the direction sought with a large enough effect; inconclusive = small, poorly fitted or top-dose-only effect, or another doubt; inactive = no such curve, though single readings can be large; an effect the other way counts as inactive or inconclusive. Unless noted, % is set by controls: 0 for no effect and ±100 for the full control effect.

SMILES	TDP1 cell noCPT	HT1080NT lethal	TDP1 cell CPT	IL-1B inflam inh	HT1080 IDH1KD tx
CCC(C)NC(=O)Cc1ccc(-c2ccccc2)cc1 (stereo unspecified)	21µM*	-5%	?	-8	1%
CCOC(=O)c1c[nH]c2cc(OCC(C)C)c(OCC(C)C)cc2c1=O	-11%	nt	-4%	nt	nt
Cc1nc2nc(NC(=O)CC(C)C)[nH]n2c(=O)c1Cc1ccccc1	-11%	nt	-12%	nt	nt
COc1ccc(CCNC(=O)CSc2cn(CCNC(=O)c3cccc(C(F)(F)F)c3)c3ccccc23)cc1OC	15µM*	nt	21µM*	nt	nt
COc1ccc(-c2noc(N3CCN(c4cccc(Cl)c4)CC3)n2)cc1OC	8.2µM*	nt	?	nt	nt
N#Cc1c(Cl)nsc1NC(=O)c1ccccc1	8.2µM*	8.2µM*	13µM*	?	13µM*
Cc1ccc(NC(=O)C2(C)CCN2C2Cc3ccccc3C2)cc1 (stereo unspecified)	?	?	?	35	-26%
O=C(N1CCOCC1)N1CCN(S(=O)(=O)c2cccc([N+](=O)[O-])c2)CC1	20%	-2%	-15%	11	16%
O=C1C=CC(=C(c2ccc(O)cc2)c2ccc(O)cc2)C=C1	2.3µM*	9.2µM*	9.2µM*	-100*	12µM*
O=C(CSc1nnc(-c2ccccc2Br)o1)N1CCc2ccccc2C1	?	-27%	?	-60*	9%[9.24 µM]
CC1CCCN(C(=O)C2CCN(S(=O)(=O)c3ccccc3)CC2)C1 (stereo unspecified)	-10%	-2%	1%	7	-3%
CCOc1ccc(OCCOc2ccc(/C=C/C(=O)O)cc2OCC)cc1	3%	-1%	34%	-8	1%
CC(=O)Nc1ccc(N(CC(O)Cn2c3ccccc3c3ccccc32)S(=O)(=O)c2ccc(C)cc2)cc1 (stereo unspecified)	?	?	?	-55*	?
CC1(C)C[C@H]2C3=CCC4[C@@]5(C)CC[C@H](O)[C@@](C)(CO)C5CC[C@@]4(C)[C@]3(C)C[C@@H](O)[C@@]2(CO)[C@@H](O)[C@@H]1O (stereo partly specified)	?	17%	-8%	46	9%
CC(C)(C)c1cc(NS(=O)(=O)c2cccs2)no1	7%	-2%	6%	28	5%
CCn1c2ccccc2c2nnc(N3CCN(c4cccc(Cl)c4)CC3)nc21	?	nt	-20%	nt	nt
Cc1ccc(C2c3[nH]c4ccccc4c3C[C@H]3C(=O)N(c4ccccc4C(=O)N4CCC[C@H]4C(=O)O)C(=O)N23)cc1 (stereo partly specified)	1%	-1%	9%	0	-1%
CCOc1cc(/C=N\Nc2ncc(F)c(N3CCOCC3)n2)ccc1Oc1nc(Cl)ncc1F	1.8µM*	?	5.2µM*	-83*	?
COC1=C(Br)C(=O)c2ncccc2C1=O	0.58µM*	-22%	0.52µM*	-14	8.2µM*
COc1ccc(-n2c(=O)c3ccc(C(=O)NCc4ccc(C)cc4)cc3n(Cc3ccc(F)cc3Cl)c2=O)cc1	0%	nt	6%	nt	nt
COc1cc(=O)n2c(c1C(=O)NCc1ccco1)CCN(Cc1ccc3nsnc3c1)CC2	-10%	nt	-9%	nt	nt
O=C(CNC(=O)OCc1ccccc1)NCC(=O)N1CCCC1C(=O)OCc1ccccc1 (stereo unspecified)	-21%	-1%	?	-88*	-15%
C[C@H](CO)N1C[C@H](C)[C@@H](CN(C)C)Oc2c(NS(=O)(=O)c3cccs3)cccc2C1=O	-3%	7%	7%	2	4%
COc1ccc(OC)c(S(=O)(=O)NCCS(=O)(=O)N2CCN(c3ccccc3)CC2)c1	16µM*!	-3%	21µM*!	1	0%
Cc1n[nH]c(C)c1CCCCOc1ccccc1[N+](=O)[O-]	?	-4%	21µM*	-13	-15%
O=c1ccn([C@@H]2O[C@H](CNCc3cccn3-c3nccs3)[C@@H](O)[C@H]2O)c(=O)[nH]1	-1%	16%	1%	0	17%
COC(=O)Nc1c(-c2ccccc2)nc2ccccn12	0%	2%	1%	5	17%
CCC(=O)c1ccc(N2CCN(C(=O)COc3ccc(F)cc3)CC2)c(F)c1	23µM*	-2%	21µM*	-8	-7%
